Values joined by “and” are separate entries in the source; they are usually repeats but may differ in a detail not shown here. Equal entries are not always repeated. Inconclusive results are not listed. More than one record can exist for a structure, and the calls need not agree. Active and inactive are the calls of the source. How the source made its calls, unless noted: active means hit-call score of the fitted dose curve at least 0.9, where 1 is the maximum; inactive means score below 0.9.
Experiments:
[1] = read-out: Monokine induced gamma interferon (MIG), CXCL9 (gene 4283); test: BSK_3C_MIG: BioMAP Diversity Plus: 3C Assay for Monokine induced gamma interferon (MIG) Biomarker Activity (AID 2283021); conditions: primary human endothelial cells (HUVEC); actives raise or lower the signal;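 on AC50: MIG protein level measured by immunoassay in the treated endothelial cultures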
Summary of the method: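 Endothelial primary cells (human umbilical vein) are dosed with test chemical in the 3C system. MIG levels are measured by ELISA at 24 h and fitted in both directions relative to DMSO.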

[2] = BSK_3C_SRB: Viability Assessment in the BioMAP Diversity Plus: 3C Assay (AID 2283023); conditions: primary human endothelial cells (HUVEC);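 further: cells read 24 h after compound dosing; fitted both ways against DMSO so a hit may be signal rise or drop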
Summary of the method: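 Cells were dosed with chemical, cultured 24 h, fixed with 10% TCA, stained with 0.1% SRB and read at 560 nm. Human umbilical vein endothelium was used; DMSO served as negative control and baseline.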

[3] = read-out: Matrix Metallopeptidase 1 (MMP1), MMP1 (gene 4312); test: BSK_BE3C_MMP1: BioMAP Diversity Plus: BE3C Assay for Matrix Metallopeptidase 1 (MMP1) Biomarker Activity (AID 2283024); conditions: primary human bronchial epithelial cells; actives raise or lower the signal
Summary of the method: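 MMP1 signal, measured by ELISA after a 24 h chemical exposure of human primary bronchial epithelial cells, is analysed with bidirectional fitting using DMSO as negative control.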

[4] = read-out: Pselectin, SELP (gene 6403); test: BSK_4H_Pselectin: BioMAP Diversity Plus: 4H Assay for Pselectin Biomarker Activity (AID 2283026); conditions: primary human endothelial cells (HUVEC); actives raise or lower the signal
Summary of the method: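 Endothelial primary cells (human umbilical vein) are dosed, incubated 24 h, and assayed for surface P-selectin by ELISA; responses in either direction are fitted relative to the DMSO negative control.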

[5] = BSK_4H_SRB: Viability Assessment in the BioMAP Diversity Plus: 4H Assay (AID 2283027); conditions: primary human endothelial cells (HUVEC);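 further: cells exposed to compound for 24 h before staining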;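 on AC50: curves fitted both ways versus DMSO so AC50 may be loss or gain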
Summary of the method: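 HUVEC, 24 h post-dose; 10% TCA fix, 0.1% SRB stain, A560 nm. Total protein = overt cytotoxicity, parallel to biomarker read. Bidirectional fit vs DMSO baseline.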

[6] = BSK_BE3C_SRB: Viability Assessment in the BioMAP Diversity Plus: BE3C Assay (AID 2283028); conditions: primary human bronchial epithelial cells;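 on AC50: fitted both ways so AC50 may mark signal gain or loss versus DMSO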
Summary of the method: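 Overt cytotoxicity was assessed as total protein in confluent human primary bronchial epithelial cultures 24 h after chemical addition, using 0.1% sulforhodamine B staining read at 560 nm.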

[7] = read-out: Thrombomodulin, THBD (gene 7056); test: BSK_3C_Thrombomodulin: BioMAP Diversity Plus: 3C Assay for Thrombomodulin Biomarker Activity (AID 2283029); conditions: primary human endothelial cells (HUVEC); actives raise or lower the signal
Summary of the method: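 Endothelial cells from umbilical vein are dosed with test chemical and incubated 24 h. Thrombomodulin is then quantified by ELISA, with DMSO serving as negative control and activity baseline.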

[8] = read-out: Urokinase-type plasminogen activator receptor (uPAR), PLAUR (gene 5329); test: BSK_4H_uPAR: BioMAP Diversity Plus: 4H Assay for Urokinase-type plasminogen activator receptor (uPAR) Biomarker Activity (AID 2283030); conditions: primary human endothelial cells (HUVEC); actives raise or lower the signal
Summary of the method: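 Chemicals are dosed onto human vascular endothelial primary cells (umbilical vein). After 24 h, uPAR is read by ELISA. Gain or loss of signal is fitted relative to DMSO.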

[9] = read-out: Vascular endothelial growth factor receptor 2 (Homo sapiens) (UniProt P35968); test: BSK_4H_VEGFRII: BioMAP Diversity Plus: 4H Assay for Vascular endothelial growth factor receptor 2 (VEGFR2) Biomarker Activity (AID 2283031); conditions: primary human endothelial cells (HUVEC); actives raise or lower the signal;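 on AC50: cell-surface VEGFR2 protein level quantified by ELISA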
Summary of the method: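 VEGFRII levels on human vascular endothelial primary cells were determined by ELISA at 24 hours post-dosing, with gain- or loss-of-signal fitted against DMSO controls.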

[10] = read-out: Human Leukocyte Antigen - DR isotype (HLADR), HLA-DRA (gene 3122); test: BSK_BE3C_HLADR: BioMAP Diversity Plus: BE3C Assay for Human Leukocyte Antigen - DR isotype (HLADR) Biomarker Activity (AID 2283032); conditions: primary human bronchial epithelial cells; actives raise or lower the signal
Summary of the method: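 Chemicals are dosed onto BE3C bronchial epithelial cultures of human origin and left 24 h. HLA-DR is then measured by ELISA, and the endpoint is fitted in both directions using DMSO as the activity baseline.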

[11] = read-out: Vascular cell adhesion molecule 1 (VCAM1), VCAM1 (gene 7412); test: BSK_4H_VCAM1: BioMAP Diversity Plus: 4H Assay for Vascular cell adhesion molecule 1 (VCAM1) Biomarker Activity (AID 2283033); conditions: primary human endothelial cells (HUVEC); actives raise or lower the signal
Summary of the method: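 Chemicals are added to primary human umbilical vein endothelial cells. After 24 h, VCAM-1 levels are measured by ELISA. Values come from bidirectional fitting referenced to DMSO.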

[12] = read-out: Monokine induced gamma interferon (MIG), CXCL9 (gene 4283); test: BSK_BE3C_MIG: BioMAP Diversity Plus: BE3C Assay for Monokine induced gamma interferon (MIG) Biomarker Activity (AID 2283035); conditions: primary human bronchial epithelial cells; actives raise or lower the signal
Summary of the method: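 Dose cells (human primary bronchial epithelial), incubate 24 h, quantify MIG by ELISA, then fit concentration–response in both directions relative to DMSO control.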

[13] = read-out: Transforming growth factor beta 1 (TGFb1), TGFB1 (gene 7040); test: BSK_BE3C_TGFb1: BioMAP Diversity Plus: BE3C Assay for Transforming growth factor beta 1 (TGFb1) Biomarker Activity (AID 2283036); conditions: primary human bronchial epithelial cells; actives raise or lower the signal
Summary of the method: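 Bronchial epithelial primary cells are treated with test chemical, then TGF-b1 is quantified by ELISA after 24 hours. Values derive from bidirectional fitting against DMSO, with cytotoxicity checked by SRB staining in parallel cultures.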

[14] = read-out: Plasminogen activator inhibitor-1 (PAI1), SERPINE1 (gene 5054); test: BSK_BE3C_PAI1: BioMAP Diversity Plus: BE3C Assay for Plasminogen activator inhibitor-1 (PAI1) Biomarker Activity (AID 2283037); conditions: primary human bronchial epithelial cells; actives raise or lower the signal
Summary of the method: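 Values derive from bidirectional fitting against DMSO baseline of PAI-1 levels, measured by ELISA in human bronchial epithelial cells 24 h after compound addition.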

[15] = read-out: urokinase plasminogen activator (uPA), PLAU (gene 5328); test: BSK_BE3C_uPA: BioMAP Diversity Plus: BE3C Assay for urokinase plasminogen activator (uPA) Biomarker Activity (AID 2283038); conditions: primary human bronchial epithelial cells; actives raise or lower the signal
Summary of the method: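 Measured by ELISA: uPA from human primary bronchial epithelial cells 24 h after chemical treatment. Values derive from bidirectional curve fitting with DMSO serving as negative control. Total protein by SRB staining in parallel wells flagged overt cytotoxicity.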

[16] = read-out: Urokinase-type plasminogen activator receptor (uPAR), PLAUR (gene 5329); test: BSK_BE3C_uPAR: BioMAP Diversity Plus: BE3C Assay for Urokinase-type plasminogen activator receptor (uPAR) Biomarker Activity (AID 2283039); conditions: primary human bronchial epithelial cells; actives raise or lower the signal
Summary of the method: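 Steps: dose human primary bronchial epithelial cells, incubate 24 h, measure uPAR by ELISA, then fit gain- or loss-of-signal response bidirectionally relative to DMSO.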

[17] = read-out: Interleukin-6 (IL6), IL6 (gene 3569); test: BSK_CASM3C_IL6: BioMAP Diversity Plus: CASM3C Assay for Interleukin-6 (IL6) Biomarker Activity for (AID 2283040); conditions: primary human coronary artery smooth muscle cells; actives raise or lower the signal
[18] = target: human Vitamin D Receptor (VDR), VDR (gene 7421) (UniProt P11473); test: ATG_VDR_TRANS: Attagene TRANS-FACTORIAL HepG2 Assay for human Vitamin D Receptor (VDR) (AID 2283022; active means hit-call score of the fitted dose curve at least 0.9, where 1 is the maximum)
Sequence of human Vitamin D Receptor (VDR), VDR (gene 7421) (P11473 whole entry, looked up, the tested form may be a part): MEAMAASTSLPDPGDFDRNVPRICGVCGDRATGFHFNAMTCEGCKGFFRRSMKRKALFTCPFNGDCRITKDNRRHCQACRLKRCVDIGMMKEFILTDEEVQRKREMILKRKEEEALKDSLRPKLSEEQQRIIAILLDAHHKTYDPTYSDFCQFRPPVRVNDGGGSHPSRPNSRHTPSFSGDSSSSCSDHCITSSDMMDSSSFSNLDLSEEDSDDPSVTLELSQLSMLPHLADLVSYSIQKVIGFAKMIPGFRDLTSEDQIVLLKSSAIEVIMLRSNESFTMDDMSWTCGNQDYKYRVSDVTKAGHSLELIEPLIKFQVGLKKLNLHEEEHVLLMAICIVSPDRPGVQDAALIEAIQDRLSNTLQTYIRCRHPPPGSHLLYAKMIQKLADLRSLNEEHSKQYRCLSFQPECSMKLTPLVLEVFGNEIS
Summary of the method: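 Fluorescence of labelled reporter cDNA fragments, resolved by capillary electrophoresis, gives mRNA induction after 24 h treatment of HepG2 cells carrying transfected Gal4-fusion reporter units. Activity is fitted in the positive direction with DMSO as baseline.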

Measured: AC50

CC/C(=C(\c1ccccc1)c1ccc(OCCN(C)C)cc1)c1ccccc1
inactive: [7] | [9]
active: [1] 10.4 µM and 9.73 µM | [2] 5.32 µM and 6.55 µM | [3] 10.1 µM and 12.3 µM | [4] 7.7 µM and 8.24 µM | [5] 6.19 µM and 8.06 µM | [6] 4.81 µM and 5.24 µM | [7] 12600 nM | [8] 5.66 µM and 7.14 µM | [9] 4710 nM | [10] 9.68 µM and 9.06 µM | [11] 8.4 µM and 8.08 µM | [12] 12.1 µM and 11.1 µM | [13] 9.23 µM and 20 µM | [14] 11.5 µM and 11.7 µM | [15] 9.63 µM and 7.45 µM | [16] 8.83 µM and 6.66 µM | [17] 27.3 µM and 32.2 µM

C=C(C)C(N)=O
inactive: [1] | [18] | [3] | [4] | [5] | [6] | [7] | [8] | [9] | [10] | [11] | [12] | [13] | [14] | [15] | [16] | [17]

C=C1CC/C=C(\C)CC[C@@H]2[C@@H]1CC2(C)C
active: [1] 36.6 µM | [3] 20 µM | [4] 29.1 µM | [5] 31.9 µM | [8] 33.2 µM | [9] 29100 nM | [11] 29.8 µM
inactive: [18] | [6] | [7] | [10] | [12] | [13] | [14] | [15] | [16] | [17]

CCOC(=O)C=Cc1ccccc1
inactive: [1] | [18] | [3] | [4] | [5] | [6] | [7] | [8] | [9] | [10] | [11] | [12] | [13] | [14] | [15] | [16] | [17]

C=CC(=O)OCC(CO)(COC(=O)C=C)COC(=O)C=C
inactive: [7] | [14]
active: [1] 0.602 µM | [3] 3.22 µM | [4] 0.341 µM | [5] 0.566 µM | [6] 20 µM | [8] 0.964 µM | [9] 661 nM | [10] 336 nM | [11] 0.302 µM | [12] 2.03 µM | [13] 1.4 µM | [15] 631 nM | [16] 2.72 µM | [17] 835 nM

CC=CC(=O)C1=C(C)C=CCC1(C)C
inactive: [1] | [3] | [4] | [5] | [6] | [7] | [8] | [9] | [10] | [11] | [12] | [13] | [14] | [15] | [16] | [17]

CC(=O)c1ccc(C)cc1
active: [9] 1450 nM
inactive: [1] | [3] | [4] | [5] | [6] | [7] | [8] | [9] | [10] | [11] | [12] | [14] | [15] | [16] | [17]

From PubChem BioAssay (EPA / NIEHS)
